Results taken from a collection of fitness landscapes (doi:10.1016/j.celrep.2020.107928).
The full ranking holds about 81,000 sequences; the median of “one-hybrid fitness for binding NBS DNA” is about -0.1, and the highest 2% start at about 0.36. This is one part of a sample in which the highest values are shown more often than they occur.

B1: Caulobacter ParB omega fusion; a variant is named by its letters at X, in order, B8GW30 (parent)
chain: MESVVVGEPGMSEGRRGLGRGLSALLGEVDAAPAQAPGEQLGGSREAPIEILQRNPDQPRRTFREEDLEDLSNSIREKGVLQPILVRPSPDTAGEYQIVAGERAWRAAQRAGLKTVPIMVRELDDLAVLEIGIIENVQRADLNVLEEALSYKVLMEKFERTQENIAQTIGKSXSHVANXMRLLXLPDEVQSYLVSGELTAXHARAIAAAADPVALAKQIIEGGLSVRETEALARKAPNLSAGKSKGGRPPRVKDTDTQALESDLSSVLGLDVSIDHRGSTGTLTITYATLEQLDDLCNRLTRGI

Variants of: B1
Experiment: one-hybrid fitness for binding NBS DNA (the Noc-binding site; scaled: cognate 1, non-cognate 0); higher = stronger binding
Settings: with NBS DNA site
Summary of the method: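 Bacterial one-hybrid selection in E. coli USO rpoZ- hisB- pyrF- with a HIS3 reporter carrying the site 19 bp from the promoter, screening Caulobacter ParB libraries with four specificity codons randomised (NNS). Cells grew 48 hours at 37°C on M9-minus-histidine plus 0.1 mM IPTG and 5 mM 3-AT. Plasmids before and after selection were Illumina-sequenced, three replicate libraries pooled, and variants under 10 reads dropped. Fitness is the log change in variant-to-wild-type read ratio, rescaled to cognate 1, non-cognate 0.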

SLNQ and VERV cannot be ordered by “one-hybrid fitness for binding NBS DNA” value: no more than 0.2 for the first, no more than 0.2 for the second.

NEQT and RMDV cannot be ordered by “one-hybrid fitness for binding NBS DNA” value: no more than 0.2 for the first, no more than 0.2 for the second.

RYAC and YPLD cannot be ordered by “one-hybrid fitness for binding NBS DNA” value: no more than 0.2 for the first, no more than 0.2 for the second.

Compared with IQMR, QKRD is higher in “one-hybrid fitness for binding NBS DNA” value: no more than 0.2 for the first, 0.268 for the second.

First: QKSH
Second: QKLD
The “one-hybrid fitness for binding NBS DNA” value of the first is higher: 0.241 for the first, no more than 0.2 for the second.

First: GWLP
Second: QKRF
The “one-hybrid fitness for binding NBS DNA” value of the first is lower: no more than 0.2 for the first, 0.258 for the second.

First: QKLH
Second: QKRH
The “one-hybrid fitness for binding NBS DNA” value of the first is lower: 0.246 for the first, 0.579 for the second.

First: GWLI
Second: QKSS
The “one-hybrid fitness for binding NBS DNA” value of the first is lower: 0.404 for the first, 0.449 for the second.

GWLS and QKSP cannot be ordered by “one-hybrid fitness for binding NBS DNA” value: no more than 0.2 for the first, no more than 0.2 for the second.

Going from QKLS to YTAV, the “one-hybrid fitness for binding NBS DNA” value falls from 0.392 to no more than 0.2.

HGTI and VPLE cannot be ordered by “one-hybrid fitness for binding NBS DNA” value: no more than 0.2 for the first, no more than 0.2 for the second.

AYGD and RKKE cannot be ordered by “one-hybrid fitness for binding NBS DNA” value: no more than 0.2 for the first, no more than 0.2 for the second.

Going from KHKY to QKRP, the “one-hybrid fitness for binding NBS DNA” value rises from no more than 0.2 to 0.261.

First: QKGS
Second: QKRI
The “one-hybrid fitness for binding NBS DNA” value of the first is higher: 0.465 for the first, 0.301 for the second.

Compared with QKNH, QKGH is lower in “one-hybrid fitness for binding NBS DNA” value: 0.286 for the first, 0.228 for the second.

Compared with QKDD, QKRS is higher in “one-hybrid fitness for binding NBS DNA” value: no more than 0.2 for the first, 0.677 for the second.

First: QKGD
Second: QKDH
The “one-hybrid fitness for binding NBS DNA” value of the first is lower: no more than 0.2 for the first, 0.521 for the second.

MPKT and RGWG cannot be ordered by “one-hybrid fitness for binding NBS DNA” value: no more than 0.2 for the first, no more than 0.2 for the second.

DTNG and IIGR cannot be ordered by “one-hybrid fitness for binding NBS DNA” value: no more than 0.2 for the first, no more than 0.2 for the second.

VAWT and RYQD cannot be ordered by “one-hybrid fitness for binding NBS DNA” value: no more than 0.2 for the first, no more than 0.2 for the second.

Going from RYRS to RYQS, the “one-hybrid fitness for binding NBS DNA” value falls from 0.572 to 0.386.

RYSN and RYQH cannot be ordered by “one-hybrid fitness for binding NBS DNA” value: no more than 0.2 for the first, no more than 0.2 for the second.

Compared with RYSG, RYST is higher in “one-hybrid fitness for binding NBS DNA” value: no more than 0.2 for the first, 0.452 for the second.

Going from RYSS to RYRN, the “one-hybrid fitness for binding NBS DNA” value falls from 0.437 to no more than 0.2.

RYRD and RYSC cannot be ordered by “one-hybrid fitness for binding NBS DNA” value: no more than 0.2 for the first, no more than 0.2 for the second.

RYSH and MMDT cannot be ordered by “one-hybrid fitness for binding NBS DNA” value: no more than 0.2 for the first, no more than 0.2 for the second.

HANR and IMHC cannot be ordered by “one-hybrid fitness for binding NBS DNA” value: no more than 0.2 for the first, no more than 0.2 for the second.

VAPN and GWLG cannot be ordered by “one-hybrid fitness for binding NBS DNA” value: no more than 0.2 for the first, no more than 0.2 for the second.

KQKS and FLVG cannot be ordered by “one-hybrid fitness for binding NBS DNA” value: no more than 0.2 for the first, no more than 0.2 for the second.

LDND and SIIL cannot be ordered by “one-hybrid fitness for binding NBS DNA” value: no more than 0.2 for the first, no more than 0.2 for the second.

AHHA and SHVW cannot be ordered by “one-hybrid fitness for binding NBS DNA” value: no more than 0.2 for the first, no more than 0.2 for the second.

CFRT and RYND cannot be ordered by “one-hybrid fitness for binding NBS DNA” value: no more than 0.2 for the first, no more than 0.2 for the second.

Going from RYNS to RYHN, the “one-hybrid fitness for binding NBS DNA” value falls from 0.497 to no more than 0.2.

RYHD and RYCP cannot be ordered by “one-hybrid fitness for binding NBS DNA” value: no more than 0.2 for the first, no more than 0.2 for the second.

Going from RYHS to RYCS, the “one-hybrid fitness for binding NBS DNA” value falls from 0.441 to 0.395.

Compared with RYYS, RYIS is lower in “one-hybrid fitness for binding NBS DNA” value: 0.371 for the first, no more than 0.2 for the second.

RYWS and RYCH cannot be ordered by “one-hybrid fitness for binding NBS DNA” value: no more than 0.2 for the first, no more than 0.2 for the second.

RYDS and EYQC cannot be ordered by “one-hybrid fitness for binding NBS DNA” value: no more than 0.2 for the first, no more than 0.2 for the second.

Going from RKSA to PEMV, the “one-hybrid fitness for binding NBS DNA” value falls from 0.284 to no more than 0.2.

LCRH and YRHS cannot be ordered by “one-hybrid fitness for binding NBS DNA” value: no more than 0.2 for the first, no more than 0.2 for the second.

RYGD and RYGF cannot be ordered by “one-hybrid fitness for binding NBS DNA” value: no more than 0.2 for the first, no more than 0.2 for the second.

Going from RYQY to RYHT, the “one-hybrid fitness for binding NBS DNA” value rises from no more than 0.2 to 0.45.

RYHG and RYQF cannot be ordered by “one-hybrid fitness for binding NBS DNA” value: no more than 0.2 for the first, no more than 0.2 for the second.

Going from RYGT to RYGN, the “one-hybrid fitness for binding NBS DNA” value falls from 0.373 to no more than 0.2.

First: RYHQ
Second: RYGS
The “one-hybrid fitness for binding NBS DNA” value of the first is lower: no more than 0.2 for the first, 0.426 for the second.

First: RYGC
Second: RYQT
The “one-hybrid fitness for binding NBS DNA” value of the first is lower: no more than 0.2 for the first, 0.381 for the second.
